From ChEMBL document CHEMBL3988442, “University of Dundee, Small-Polar-MMV Screening Library” (2021) come the findings set out here.

Out of some 38,000 compounds screened, about 1,200 (3.2%) showed an effect of 50% or more. The median lay at about -58%. Only a selection was taken, and strong results are over-represented in it overall.

This experiment has as its system Plasmodium falciparum. As to the kind of experiment: Calibr Malaria Delayed Death Assay SOP. The format is functional, organism-based. Also on record: scale not given: in the data most compounds retested in dose-response had high values. Particulars: concentration 4.99e-06 (unit not given; other assays of the set use mol/L).
`Cc1n[nH]cc1CNC1CCN(c2ccc(F)cc2)CC1.Cl`: the “Percent Effect” value is given as -38.43%.
The figure for `CCOC(C)c1nccn1CCC(=O)Nc1cc(C)on1` (configuration not stated) is -31.31%; for `O=C(c1ccon1)N1CCN(c2ccncc2Cl)CC1` it is -22.81%; for `Cc1cnc(N2C(=O)CSC2c2cccs2)s1` (configuration not stated) it is -26.83%.
As for `Cc1nnc2ccc(OCCNS(=O)(=O)c3cccs3)nn12`, the “Percent Effect” value is listed as -74.14%.
The figure for `O=C(CCn1cccn1)NCC(c1cccs1)N1CCOCC1` (configuration not stated) is -64.96%; for `CC(=O)c1ccc(-n2c(C)cn(CCS(C)(=O)=O)c2=O)cc1` it is 3.074%.
The figure for `NC1CCCCN(Cc2cc(C3CCCCC3)no2)C1` (configuration not stated) is 62.41%; for `O=C(Cn1ccc2cc(Br)ccc21)NC[C@@H]1CCCN2CCCC[C@H]12` it is -18.45%.
The figure for `CNC(=O)CN1CCC(CN(C)Cc2ccccc2N(C)C)CC1` is -85.31%; for `Cc1nc(N(C)C)nc(NCCc2ccccn2)c1C` it is -11.2%.
For `CS(=O)(=O)N1CCCC12CCN(Cc1ccoc1)CC2`, the “Percent Effect” value is recorded as -46.44%.
The figure for `O=C(NC1CCN(CC2CC2)C1)N1CCC(OC2CCCCC2)CC1` (configuration not stated) is 53.27%.
The figure for `O=C(c1ccc(=O)[nH]c1)N1C[C@@H]2CC[C@H](C1)N(Cc1ccccc1)C2` is -23.45%; for `O=C(Cn1nc(N2CCOCC2)ccc1=O)Nc1nccs1` it is -91.76%; for `COCCCn1ccc(NC(=O)NCCCn2ccnc2)n1` it is -63.56%.
The figure for `Cc1cc(C(=O)NCc2ccco2)nn1C` is -62.29%; for `CSCC(=O)N1CCc2nc(C)nc(NCc3ccccc3)c2CC1` it is -13.73%.
In the case of `O=C(NCCN1CCCCC1)c1nc(-c2cccc3[nH]ccc23)no1`, the “Percent Effect” value is listed as 15.88%.
On to `O=C(c1occc1CN1C(=O)Cc2ccccc21)N1CC(O)C1`, for which the “Percent Effect” value was -91.69%.
Turning to `CC(NCCN1CCC(N(C)C)CC1)c1ccc(Cl)s1` (configuration not stated), the “Percent Effect” value was found to be 74.67%.
In the case of `CNC(=O)C1CCN(S(C)(=O)=O)CC1`, the “Percent Effect” value was found to be -158.4%.
As for `CCNc1ncc2c(n1)CN(c1ccc(Cl)cc1)C2=O`, the “Percent Effect” value was -180.2%.
The figure for `CC1CCCN(CCCNC(=O)Cc2csc(-c3ccoc3)n2)C1` (configuration not stated) is 9.027%; for `Fc1ccc(C2(NCc3ccccc3)CCOCC2)cc1` it is 62.64%; for `Cc1ccc(CNC(=O)C2CCNC(=O)C2)c(OCCC(C)C)c1` (configuration not stated) it is -137.1%.
The figure for `CCc1ccc(CN2C[C@@H]3OCCN(c4ccnc(N(C)C)n4)[C@@H]3C2)o1.O=C(O)C(F)(F)F` is 5.976%; for `CC(C)c1n[nH]c(C2CN(C(=O)c3cc(C(N)=O)cs3)CCO2)n1` (configuration not stated) it is -7.804%.
The figure for `Cc1nc(CNC(=O)NC(C)c2ccc3c(c2)OCCO3)cs1` (configuration not stated) is -69.15%.
In the case of `O=C1OCCN1CCCN1CCCC1c1ccc(O)cc1` (configuration not stated), the “Percent Effect” value is given as -1.685%.
Turning to `CCCS(=O)(=O)N1C[C@H]2C[C@H](C(=O)Nc3cccnc3)[C@@H](C1)O2`, the “Percent Effect” value is reported as -54.27%.
The figure for `CC(C)(C)n1cc(C2=CCN(CCc3ccccc3)CC2)cn1` is 67.25%; for `Nc1nnc(SCc2cc(=O)n3c4c(sc3n2)CCCC4)s1` it is -2.534%.
The figure for `COc1c(C)cnc(CN2CCn3c(nnc3C3CC3)C2)c1C` is -38.06%.
The figure for `Cc1ccnc(CC(C)N(C)c2cc(C3CCNCC3)nc(C)n2)c1` (configuration not stated) is -104.4%.
In the case of `CC(C)(CNC(=O)C(C)(C)c1ccccc1F)C(N)=O`, the “Percent Effect” value is -90.26%.
The figure for `c1cncc(NCCNC2CCSCC2)c1` is -16.36%; for `Cc1cc(CN2CCO[C@H]3[C@H](OCc4csc(C)n4)CC[C@@H]32)no1.O=C(O)C(F)(F)F.O=C(O)C(F)(F)F` it is -78.11%; for `OCC1COCCN(Cc2cc(C3CCCCC3)no2)C1` (configuration not stated) it is -120.4%.
Turning to `COc1ccc(Cl)cc1-c1nc(N)nc(N(C)C)n1`, the “Percent Effect” value came out at -104.8%.
In the case of `Cc1cc(N2CCCN(Cc3ccc(C)o3)CC2)ccn1`, the “Percent Effect” value is given as 32.48%.
Regarding `CC(C)(C)c1ccc(C2(C(=O)NCCCS(C)(=O)=O)CC2)cc1`, the “Percent Effect” value is -66.39%.
For the compound `Cc1nc(C)n(CC2CCCCN2c2ncnc3ccsc23)n1` (configuration not stated), the “Percent Effect” value was -49.26%.
The figure for `CC(=O)NC1CCN(c2c(C#N)cnc3c(C)cc(F)cc23)CC1` is 7.696%; for `CC1=C(CCN2C[C@H](O)[C@@H](N3CCOCC3)C2)C(C)(C)CCC1` it is 77.23%; for `Cn1cccc1C(=O)N1CCn2nnc(COc3cccnc3)c2C1.O=C(O)C(F)(F)F` it is -3.271%.
The figure for `O=C(O)C(F)(F)F.O=C(O)C(F)(F)F.O=C(O)CN1CCC(F)(F)C2(CCN(c3ccccn3)C2)C1` (configuration not stated) is -82.81%; for `O=C(CNC(=O)N1CCN(c2cccc(Cl)c2)CC1)Nc1ccccn1` it is -109.2%.
As for `CC(C)Nc1nc2c(c(NC3CC3)n1)CCN(Cc1nccn1C)CC2.O=C(O)C(F)(F)F`, the “Percent Effect” value was determined as 75.38%.
Take `O=c1[nH]cnc2[nH]c(N3CCCCC3)nc12`: the “Percent Effect” value is reported as -26.61%.
The figure for `Cc1ccc(NC2CCN(C(=O)COc3cccc(F)c3)CC2)nn1` is -0.3434%; for `CCn1nccc1CNC(=O)C1CCCCC1` it is -119.3%.
Consider `CN(CC1(O)CCCN(Cc2cccc(F)c2F)C1=O)C1CCCCC1` (configuration not stated), for which the “Percent Effect” value was 63.45%.
As for `CC(C)C(=O)NC1CCN(c2cccc(OC(F)(F)F)c2)C1=O` (configuration not stated), the “Percent Effect” value is on record as -46.04%.
`CC(=O)N(Cc1noc(C2CC2)n1)C1CCN(Cc2cc(C)on2)C1` (configuration not stated): the “Percent Effect” value is -9.487%.
The figure for `CC(Nc1ccc(F)cc1)c1nnnn1-c1ccccc1` (configuration not stated) is -147.9%.
Regarding `NC(=O)CCC1CCCN(c2ccnc3cc(F)ccc23)C1` (configuration not stated), the “Percent Effect” value was 82.57%.
The figure for `Cc1cc(C(=O)N(CCN(C)C)Cc2ccc(Cl)cc2)no1` is 51.61%; for `Cc1ccc(OCC(C)NS(=O)(=O)Cc2ccon2)cc1` (configuration not stated) it is -50.51%; for `CN(C)S(=O)(=O)N1CC[C@]2(O)CCN(Cc3cccc(C#N)c3)C[C@@H]2C1` it is -65.92%.
The figure for `CC(C)c1nc(CN(C)CC2CCN(CCO)CC2)no1` is -37.31%.
As for `COc1ccccc1C1CC(=O)Nc2c1c(=O)[nH]n2C(C)C` (configuration not stated), the “Percent Effect” value is given as -127.8%.
